Measurements as given in PubChem BioAssay (Tox21).
Unmarked numbers belong to inactive results. Records with an inconclusive call do not appear. Where a call stands in place of a potency, no number is given. Calls of active or inactive are those of the source. Unless noted, calls follow the shape of the dose curve; as a rule, active = well fitted curve in the direction sought with a large enough effect in the repeat runs; inconclusive = weak or mixed curves; inactive = no such curve, though single readings can be large; an effect the other way counts as inactive or inconclusive.

What was measured:
[1] = A CellTox Green Cytotoxicity Assay to monitor cytotoxicity in HEK293 cells - 8 hour (AID 1224884); also: nearly all actives have a fitted effect of over 35% in size
Summary of the method: (§1)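 HEK293 cells, 600/well, were preincubated 5 hours and then exposed to compounds at 37 C for up to 40 hours. A cell-impermeant cyanine dye staining dead-cell DNA was read by fluorescence at 0, 8, 16, 24, 32 and 40 h time points.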

[2] = qHTS RealTime-Glo MT Cell Viability Assay in HepG2 cells - 16 hour (AID 1224885); also: nearly all actives have a fitted effect of over 50% in size
Summary of the method: (§2)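 HepG2 cells were seeded at 600 cells/well together with NanoLuc luciferase and a cell-permeant prosubstrate, preincubated 5 h at 37 C/5% CO2, then pin-dosed with compounds in DMSO. Nonlytic luminescence from viable cells was read at each time point.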

[3] = qHTS RealTime-Glo MT Cell Viability Assay in HEK293 cells - 24 hour (AID 1224886); also: nearly all actives have a fitted effect of over 50% in size; also: potency is read from the fitted curve at half-maximal effect; as to activity change, negative = cytotoxicity: top concentration of the series differs between compounds
Summary of the method: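 HEK293 cells were seeded at 600 cells/well together with NanoLuc luciferase and cell-permeant prosubstrate, preincubated 5 h at 37 C/5% CO2, then given compound in DMSO by pintool. Luminescence from viable-cell prosubstrate reduction was read repeatedly over 40 h.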

[4] = qHTS RealTime-Glo MT Cell Viability Assay in HEK293 cells - 8 hour (AID 1224887); also: top concentration of the series differs between compounds; nearly all actives have a fitted effect of over 50% in size
Summary of the method: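 600 cells/well were plated with the nonlytic NanoLuc/prosubstrate reagent, pre-incubated 5 h, then given 23 nL of compound in DMSO. Incubation at 37 C for 40 h, with luminescence from viable-cell-reduced substrate read repeatedly from 0 h.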

[5] = A CellTox Green Cytotoxicity Assay to monitor cytotoxicity in HEK293 cells - 16 hour (AID 1224888); also: nearly all actives have a fitted effect of over 35% in size
Summary of the method: as §1

[6] = qHTS RealTime-Glo MT Cell Viability Assay in HepG2 cells - 0 hour (AID 1224889); also: nearly all actives have a fitted effect of over 50% in size
Summary of the method: as §2

[7] = A CellTox Green Cytotoxicity Assay to monitor cytotoxicity in HepG2 cells - 8 hour (AID 1224890); also: nearly all actives have a fitted effect of over 45% in size
Summary of the method: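 HepG2 cells, 600/well, preincubated 5 h with CellTox Green dye, then exposed to Tox21 compounds in DMSO at 37 C for up to 40 h. Dead-cell DNA fluorescence read at the indicated time point.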

[8] = qHTS assay to identify small molecule antagonists of the estrogen receptor alpha (ER-alpha) signaling pathway using the BG1 cell line in the presence of 0.1 nM 17-beta-estradiol - cell viability counter screen (AID 1259241); also: nearly all actives have a fitted effect of over 40% in size
Summary of the method: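 VM7Luc4E2, 4,000 cells/well, phenol red-free medium + 10% charcoal-stripped FBS; 24 hr plating; cpd + 0.1 nM E2 final, 22 hr 37C/5% CO2; CellTiter-Fluor 30 min, fluorescence.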

[9] = qHTS assay to identify small molecule antagonists of the androgen receptor (AR) signaling pathway using the MDA cell line in the presence of 0.5 nM R1881 - cell viability counter screen (AID 1259242); also: nearly all actives have a fitted effect of over 45% in size
Summary of the method: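 MDA-kb2 cells (MMTV-luciferase, AR/GR responsive) were treated with compounds plus 0.5 nM R1881 (final) for 16 hr at 37C, 0% CO2. Viability was then read in the same wells as live-cell protease fluorescence (CellTiter-Fluor, 30 min).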

[10] = molecular target: Androgen receptor (Homo sapiens) (UniProt P10275); test: qHTS assay to identify small molecule antagonists of the androgen receptor (AR) signaling pathway using the MDA cell line in the presence of 0.5 nM R1881 (AID 1259243); also: nearly all actives have a fitted effect of over 50% in size; also: potency is read from the fitted curve at half-maximal effect
Summary of the method: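 MDA-kb2 cells (MMTV-luciferase, responsive to AR and GR) at 3,000/well, rested 5 h at 37C, 0% CO2, then given compounds plus 0.5 nM R1881 (final) for 16 hr. Luciferase read with ONE-Glo after 30 min at room temperature.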

[11] = molecular target: Estrogen receptor (Homo sapiens) (UniProt P03372); test: qHTS assay to identify small molecule antagonists of the estrogen receptor alpha (ER-alpha) signaling pathway using the BG1 cell line in the presence of 0.1 nM 17-beta-estradiol (AID 1259244); also: nearly all actives have a fitted effect of over 50% in size
Summary of the method: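 VM7Luc4E2 cells (endogenous full-length ER-alpha, 4×ERE-luciferase), kept 5 days in phenol red-free, charcoal-stripped FBS medium; 4,000 cells/well. Compounds added with 0.1 nM (final) 17beta-estradiol, 22 hr at 37C; luminescence read with ONE-Glo after 30 min.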

[12] = qHTS assay to identify small molecule HDAC inhibitors - cell viability counter screen (AID 1259365)
Summary of the method: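 Luminescence from CellTiter-Glo, developed 30min at room temperature, reports viability of wild-type HCT-116 cells treated 2hr with compounds at 37 C and 5% CO2 after overnight plating.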

[13] = qHTS assay to identify small molecule agonists of the sonic hedgehog signaling (Shh) pathway - cell viability counter screen (AID 1259366); also: nearly all actives have a fitted effect of over 50% in size; also: potency is read from the fitted curve at half-maximal effect
Summary of the method: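 Cytotoxicity counter screen run in the same wells as the Shh reporter assay. NIH/3T3 cells carrying a Gli1 response element–driven luciferase were treated with DMSO-dissolved compounds for 24hr, and live-cell protease activity was measured with CellTiter-Fluor.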

[14] = qHTS assay to identify small molecule antagonists of the sonic hedgehog signaling (Shh) pathway - cell viability counter screen (AID 1259367); also: nearly all actives have a fitted effect of over 55% in size; also: potency is read from the fitted curve at half-maximal effect
Summary of the method: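 Using CellTiter-Fluor, viability of Gli1-Luc reporter 3T3 cells is read by fluorescence in the wells used for the Shh luciferase assay. Treatment lasts 23 hr with conditioned medium, then reagent 1 hr at 37C.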

[15] = qHTS assay to identify small molecule agonists of the sonic hedgehog signaling (Shh) pathway (AID 1259368; calls by dose curve;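 also: NIH/3T3-derived 3T3Gli1-Luc cells carrying a stable Gli1-driven firefly luciferase reporter; series mostly up to about 92 µM; nearly all actives have a fitted effect of over 15% in size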)
Summary of the method: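 NIH/3T3-derived 3T3Gli1-Luc cells with stably integrated Gli1-driven firefly luciferase, 2,000 cells/well, compounds added after 4 hr. Incubated 24 hr at 37C, 5% CO2; luminescence read after 30 min with luciferase reagent at room temperature.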

[16] = qHTS assay to identify small molecule antagonists of the sonic hedgehog signaling (Shh) pathway (AID 1259369; calls by dose curve; also: nearly all actives have a fitted effect of over 45% in size; also: potency is read from the fitted curve at half-maximal effect)
Summary of the method: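 NIH/3T3-derived Gli1-Luc reporter cells plated 4 h, dosed with compound, then stimulated with conditioned medium for 24 h at 37 C. Firefly luciferase luminescence read after 30 min with detection reagent at room temperature.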

[17] = qHTS assay to identify small molecule phospholipidosis (PLD) inducers (AID 1259344; active = well fitted curve in the direction sought with a large enough effect; an effect the other way counts as inactive or inconclusive)
Summary of the method: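 Fluorescent phospholipid staining (LipidTOX Red) measured by automated microscopy in fixed HepG2 cells after 24 h treatment; nuclei counterstained with Hoechst 33342; amiodarone as reference inducer.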

[18] = qHTS assay to identify small molecule HDAC inhibitors (AID 1259364); also: top concentration of the series differs between compounds; nearly all actives have a fitted effect of over 45% in size
Summary of the method: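 Wild-type HCT-116 cells, plated overnight at 37 C, exposed to compounds 2 hr at 37 C; luminogenic HDAC-Glo substrate then added 30 min at room temperature. Luminescence reports relative endogenous class I/II HDAC activity.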

[19] = molecular target: Estrogen receptor beta (Homo sapiens) (UniProt Q92731); test: qHTS assay to identify small molecule agonists of the estrogen receptor beta (ER-beta) signaling pathway (AID 1259377; active = well fitted activation curve with a large enough effect in the signal ratio in the repeat runs, not every such curve was filed as active; the % refers to the signal ratio)
Summary of the method: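 HEK293T ER-beta-UAS-bla; 2% charcoal-stripped FBS; cells pre-incubated 6 hr, compound 16 hr, 37C/5% CO2; LiveBLAzer B/G FRET substrate 2 h RT; fluorescence intensity read.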

[20] = molecular target: Estrogen receptor beta (Homo sapiens) (UniProt Q92731); test: qHTS assay to identify small molecule antagonists of the estrogen receptor beta (ER-beta) signaling pathway (AID 1259378; active = well fitted inhibition curve with a large enough effect in the signal ratio in the repeat runs, not every such curve was filed as active; the % refers to the signal ratio; also: potency is read from the fitted curve at half-maximal effect)
Summary of the method: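 Antagonist mode: compounds added to beta-lactamase reporter HEK293T ER-beta-UAS cells stimulated with E2 (1nM final), 16 hr at 37C. LiveBLAzer B/G FRET substrate, 2 hours room temperature, fluorescence read-out.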

Sequence of Androgen receptor (Homo sapiens) (P10275 whole entry, looked up): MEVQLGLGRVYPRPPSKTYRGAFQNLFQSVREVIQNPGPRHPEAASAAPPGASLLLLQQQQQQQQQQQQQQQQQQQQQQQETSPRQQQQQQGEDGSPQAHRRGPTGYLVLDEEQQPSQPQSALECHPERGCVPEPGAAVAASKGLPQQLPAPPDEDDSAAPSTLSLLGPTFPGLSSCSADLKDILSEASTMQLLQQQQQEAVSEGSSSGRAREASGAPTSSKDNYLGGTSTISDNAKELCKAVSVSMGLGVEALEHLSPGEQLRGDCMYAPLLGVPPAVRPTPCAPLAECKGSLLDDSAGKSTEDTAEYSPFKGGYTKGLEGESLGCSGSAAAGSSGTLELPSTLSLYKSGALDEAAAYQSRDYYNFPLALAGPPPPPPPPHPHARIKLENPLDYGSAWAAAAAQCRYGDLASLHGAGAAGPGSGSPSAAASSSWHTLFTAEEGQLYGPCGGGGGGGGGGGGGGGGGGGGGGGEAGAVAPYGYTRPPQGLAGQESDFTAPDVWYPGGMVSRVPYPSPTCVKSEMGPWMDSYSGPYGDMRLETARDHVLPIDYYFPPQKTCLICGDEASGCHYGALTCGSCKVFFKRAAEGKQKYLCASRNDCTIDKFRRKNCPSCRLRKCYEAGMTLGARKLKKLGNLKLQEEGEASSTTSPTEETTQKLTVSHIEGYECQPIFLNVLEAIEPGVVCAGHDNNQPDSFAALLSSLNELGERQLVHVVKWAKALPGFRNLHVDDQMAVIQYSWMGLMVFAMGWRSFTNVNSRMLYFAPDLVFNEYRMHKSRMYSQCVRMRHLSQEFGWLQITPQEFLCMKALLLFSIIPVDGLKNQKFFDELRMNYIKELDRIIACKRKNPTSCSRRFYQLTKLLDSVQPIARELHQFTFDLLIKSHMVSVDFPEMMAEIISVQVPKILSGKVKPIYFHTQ
Sequence of Estrogen receptor (Homo sapiens) (P03372 whole entry, looked up): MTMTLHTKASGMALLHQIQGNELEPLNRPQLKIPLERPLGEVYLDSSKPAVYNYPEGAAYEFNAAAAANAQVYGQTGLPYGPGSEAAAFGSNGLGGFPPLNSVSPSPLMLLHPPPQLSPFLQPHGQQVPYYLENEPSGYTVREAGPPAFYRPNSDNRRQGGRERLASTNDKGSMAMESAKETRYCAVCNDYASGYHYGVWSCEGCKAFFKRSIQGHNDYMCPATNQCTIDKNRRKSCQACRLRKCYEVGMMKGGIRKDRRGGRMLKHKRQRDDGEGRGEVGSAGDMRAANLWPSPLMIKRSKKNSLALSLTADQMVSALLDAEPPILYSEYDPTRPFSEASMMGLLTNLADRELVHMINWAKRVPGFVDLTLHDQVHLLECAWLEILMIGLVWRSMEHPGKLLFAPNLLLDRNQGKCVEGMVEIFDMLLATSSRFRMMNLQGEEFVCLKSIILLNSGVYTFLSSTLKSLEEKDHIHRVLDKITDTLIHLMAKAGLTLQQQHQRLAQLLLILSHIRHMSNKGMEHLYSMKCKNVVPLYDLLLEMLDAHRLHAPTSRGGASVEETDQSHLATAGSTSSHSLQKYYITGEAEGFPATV
Sequence of Estrogen receptor beta (Homo sapiens) (Q92731 whole entry, looked up): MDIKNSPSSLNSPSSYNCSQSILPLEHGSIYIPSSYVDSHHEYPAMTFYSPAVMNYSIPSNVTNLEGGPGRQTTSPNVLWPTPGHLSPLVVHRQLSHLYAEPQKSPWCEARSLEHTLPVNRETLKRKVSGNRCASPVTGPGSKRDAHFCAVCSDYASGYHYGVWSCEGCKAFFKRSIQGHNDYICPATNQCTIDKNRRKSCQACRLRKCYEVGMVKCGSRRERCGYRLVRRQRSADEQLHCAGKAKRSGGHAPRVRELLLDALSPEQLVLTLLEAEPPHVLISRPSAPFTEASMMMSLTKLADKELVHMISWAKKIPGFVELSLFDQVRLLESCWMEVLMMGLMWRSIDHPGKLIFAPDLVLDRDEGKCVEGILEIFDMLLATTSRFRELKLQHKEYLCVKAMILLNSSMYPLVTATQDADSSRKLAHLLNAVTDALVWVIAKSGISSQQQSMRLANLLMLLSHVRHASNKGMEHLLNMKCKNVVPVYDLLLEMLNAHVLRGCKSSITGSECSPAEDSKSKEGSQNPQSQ

Structure (SMILES): CCc1cccc(C)c1N(C(=O)C(=O)O)C(C)COC (configuration not stated)
- Potency [1]: inactive
- Potency [2]: inactive
- Potency [3]: inactive
- Potency [4]: inactive
- Potency [5]: inactive
- Potency [6]: inactive
- Potency [7]: inactive
- Potency [8]: inactive
- Potency [9]: inactive
- Potency [10]: inactive
- Potency [11]: inactive
- Potency [12]: inactive
- Potency [13]: inactive
- Potency [14]: inactive
- Potency [15]: inactive
- Potency [16]: inactive

Structure (SMILES): CN1CC[C@H](c2c(O)cc(O)c3c(=O)cc(-c4ccccc4Cl)oc23)[C@H](O)C1
- Potency [1]: inactive
- Potency [2]: inactive
- Potency [3]: 151 nM (active)
- Potency [4]: inactive
- Potency [5]: inactive
- Potency [6]: inactive
- Potency [7]: inactive
- Potency [8]: inactive
- Potency [9]: inactive
- Potency [10]: 0.0944 µM (active)
- Potency [17]: inactive
- Potency [18]: inactive
- Potency [12]: inactive
- Potency [13]: 376 nM (active)
- Potency [14]: 298 nM (active)
- Potency [15]: inactive
- Potency [16]: 47.3 nM (active)

Structure (SMILES): COCCC(=O)OC
- Potency [1]: inactive
- Potency [2]: inactive
- Potency [3]: inactive
- Potency [4]: inactive
- Potency [5]: inactive
- Potency [6]: inactive
- Potency [7]: inactive
- Potency [8]: inactive
- Potency [9]: inactive
- Potency [10]: inactive
- Potency [18]: inactive
- Potency [12]: inactive
- Potency [15]: inactive

Structure (SMILES): O=C(O)CN(CCCN(CC(=O)O)CC(=O)O)CC(=O)O
- cytotoxicity increase [1]: -4.96% [at 15.8 µM]
- activity change, negative = cytotoxic [2]: -11.5% [at 15.8 µM]
- activity change, negative = cytotoxicity [3]: -9.03% [at 15.8 µM]
- activity change, negative = cytotoxicity [4]: -4.97% [at 15.8 µM]
- activity change [5]: 0.612% [at 15.8 µM, active compounds read high]
- activity change, negative = cytotoxicity [6]: -28.3% [at 15.8 µM]
- cytotoxicity increase [7]: -1.45% [at 15.8 µM]
- activity change, negative = cytotoxicity [8]: 0.536% [at 19 µM]
- viability change, negative = cytotoxic [9]: 0.128% [at 19 µM]
- activity, negative = inhibition [10]: 1.14% [at 19 µM]
- activity change, negative = inhibition [11]: -0.399% [at 19 µM]
- activity change, negative = cytotoxicity [12]: -1.94% [at 19 µM]
- viability change, negative = cytotoxic [13]: -10.7% [at 19 µM]
- viability change, negative = cytotoxic [14]: -4.5% [at 19 µM]
- activity change [15]: -1.26% [at 18.9 µM, active compounds read high]
- activation [19]: -3.28% [at 19 µM]
- Potency [20]: 2.31 µM (active)

Structure (SMILES): Nc1ccc(Cl)c([N+](=O)[O-])c1
- Potency [1]: inactive
- Potency [2]: inactive
- Potency [3]: inactive
- Potency [4]: inactive
- Potency [5]: inactive
- Potency [6]: inactive
- Potency [7]: inactive
- Potency [8]: inactive
- Potency [9]: inactive
- Potency [10]: 24.3 µM (active)
- Potency [12]: inactive
- Potency [15]: inactive

Structure (SMILES): CCOC=C(C(=O)OCC)C(=O)OCC
- Potency [1]: inactive
- Potency [2]: inactive
- Potency [3]: inactive
- Potency [4]: inactive
- Potency [5]: inactive
- Potency [6]: inactive
- Potency [7]: inactive
- Potency [8]: inactive
- Potency [9]: inactive
- Potency [10]: inactive
- Potency [11]: inactive
- Potency [12]: inactive
- Potency [13]: inactive
- Potency [14]: inactive
- Potency [15]: inactive
- Potency [16]: inactive
- Potency [20]: inactive
